Screening results deposited in PubChem by National Center for Advancing Translational Sciences (NCATS).
HT1080NT lethal: kills 2HG-producing HT-1080-NT fibrosarcoma cells; Potency, µM (highest dose often 46.1 µM), usual class: cytotoxic; HT-1080-NT fibrosarcoma viability, CellTiter-Glo ATP luminescence, 48 h; 1.6% of 360,000 active;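 note: NT is the 2HG producing partner of a matched IDH1 knockdown line; nearly all actives have a fitted effect of over 55% in size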
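HT-1080-NT; 750 cells/well; 5% FBS RPMI; 48 h compound, 37 degrees C; CellTiter-Glo luminescence; curve fitting and curve-class assignment.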
HT1080 IDH1KD tx: toxicity to HT-1080 IDH1 knockdown cells (counter line). 2% of 360,000 active. HT-1080 IDH1 knockdown viability, ATP luminescence, 48 h. Potency, µM (series often up to 46.1 µM), most hits filed as cytotoxic
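Using the IDH1-knockdown HT-1080 line run in the same batch and compound series as the NT line, viability after 48 h at 37 °C was determined by CellTiter-Glo luminescence and expressed as % activity.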
IL1B secr inh: inflammasome signaling inhibition, IL-1 beta readout. THP-1 LPS/ATP IL-1B secretion, AlphaLISA, 16 h; active compounds read low. activity change, % at 57.5 µM. 4.7% of 360,000 active; in the data active = activity change below about -50%; inconclusive = mostly about -30% to -49%
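Secreted IL-1B measured by AlphaLISA bead assay after 16 h compound exposure of THP-1 cells; compounds (final up to 57.5 uM) added 1 h before LPS (250 ng/mL) and ATP (1.25 mM) stimulation; lower signal means less secretion.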
TDP1 cell CPT: DT40-hTDP1 cell growth loss with CPT. 12% of 420,000 active. AID 686979. Potency, µM (titrated, usually from 46.2 µM), actives largely listed as inhibitors. chicken DT40 Tdp1-/-;hTDP1 cells + 20 nM CPT, ATP luminescence, 48 h; note: nearly all actives have a fitted effect of over 55% in size
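Chicken DT40 Tdp1-/- cells stably complemented with human TDP1 were seeded at 400 cells/well in medium containing 20 nM camptothecin, exposed to pin-transferred compounds, and grown at 37 °C for at least 48 hr. Viability was read as ATP luminescence.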
ELG1 repair inh: ELG1-dependent DNA repair inhibition; HEK293T ELG1-luciferase reporter, luminescence, 16 h; DNA damage induced by 5-fluorouridine; Potency, µM (highest dose often 46.1 µM), hits mostly inhibitors; 2.3% of 330,000 active; AID 504467; note: nearly all actives have a fitted effect of over 55% in size
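5-Fluorouridine DNA damage + compound/DMSO, 2,000 cells/well, 16 h, 37 °C/5% CO2. ONE-Glo, 30 min RT, luminescence. Readout = decrease in reporter signal.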
TDP1 cell noCPT: qHTS for Inhibitors of human tyrosyl-DNA phosphodiesterase 1 (TDP1): qHTS in cells in absence of CPT | DT40 Tdp1-/- hTDP1 cells, no CPT, ATP luminescence, 48 h | Potency, µM (highest dose often 46.2 µM), hits mostly inhibitors | 15% of 420,000 active | AID 686978, 2013; note: nearly all actives have a fitted effect of over 55% in size
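Compound effects on proliferation are scored in DT40 Tdp1-/-;hTDP1 cells in the absence of CPT. ATP levels (CellTiter-Glo luminescence) are recorded after a ≥48 hr, 37 °C incubation.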
Hits are given with their value; – = inactive; ? = inconclusive; · = no result given. Hits are enriched below; roughly 19% of the tested compounds scored in any of these assays. Unless noted, calls come from the whole dose curve; as a rule, active = well fitted curve in the direction sought with a large enough effect; inconclusive = small, poorly fitted or top-dose-only effect, or another doubt; inactive = no such curve, though single readings can be large; an effect the other way counts as inactive or inconclusive.

SMILES	HT1080NT lethal	HT1080 IDH1KD tx	IL1B secr inh	TDP1 cell CPT	ELG1 repair inh	TDP1 cell noCPT
Cc1cccc(N=C2NC(=O)/C(=C/C=C/c3ccco3)S2)c1C	–	?	–	?	–	16µM
COc1ccc(S(=O)(=O)N(C)C)cc1NC(=O)Cc1ccc(S(=O)(=O)N2CCOCC2)s1	–	–	–	13µM	–	?
CCc1nc2ccc(C(=O)NCCN3CCOCC3)cn2c1N(C=O)Cc1ccc(OC)cc1	–	–	–	–	·	–
Cc1ccc(OCC(=O)N(C)CC(=O)Nc2cccc(F)c2)cc1	–	–	–	–	–	–
COc1ccc(OC)c(CNC(=O)c2cnc3c(C)cccn3c2=O)c1	·	·	·	–	·	–
Cc1ccc2c(c1)[C@@H]1[C@H](CO2)[C@H](c2ccccc2)[C@]2(C)C(=O)N[C@H](C)C(=O)N12	–	–	–	?	–	?
Cc1ccc(-c2nnc(Nc3ccc(Br)cc3)c3ccccc23)cc1S(=O)(=O)NCC1CCCO1 (configuration not stated)	·	·	·	16.4µM	·	4.11µM
O=C(Nc1cccc([N+](=O)[O-])c1)c1ccc2ccccc2c1O	?	?	-63.3	23.1µM	?	14.6µM
O=C(NCc1ccncc1)c1cnn(-c2ncc3c(n2)-c2ccccc2CC3)c1C1CC1	·	·	·	–	·	–
Cc1ccc(NC(=O)c2ccc(F)c(S(=O)(=O)NCCc3ccccc3)c2)cc1F	·	·	·	21µM	·	23µM
O=C(Nc1cccc([N+](=O)[O-])c1)c1ccc2c(c1)OCCO2	–	–	?	?	?	?
CC1CCN(c2nc3c(S(=O)(=O)c4cccc(Cl)c4)nnn3c3ccsc23)CC1	·	·	·	?	·	23µM
CN(CC(=O)NC(c1ccccc1)c1ccccc1)Cc1nc2ccccc2c(=O)[nH]1	–	–	–	?	–	?
COc1ccc(C2c3[nH]c4ccccc4c3CCN2C(=O)c2cc3ncccn3n2)c(F)c1 (configuration not stated)	–	?	–	–	?	20.6µM
NNc1nc(-c2ccccc2)cc(-c2ccc(Br)cc2)n1	?	?	-55.7	?	–	?
Clc1cccc(CNc2ccn3nc(-c4ccc(OCc5ccccc5)cc4)cc3n2)c1	–	–	–	16µM	·	?
Cc1[nH]c2ccc(C(=O)NC3CCC(C)CC3)cc2c1C (configuration not stated)	–	–	–	?	?	12µM
Cc1ccc(-n2nc(C(=O)N3CCN(c4ccccc4F)CC3)c(=O)n(C)c2=O)cc1	·	·	·	–	·	–
COc1ccc(CNC(=O)C2CC(C)=CCC2C(=O)O)cc1 (configuration not stated)	–	–	–	?	–	–
COc1ccc(NC(=O)Cn2c(=O)c3cccn3c3ccccc32)cc1	·	·	·	?	·	–
COc1ccc(C(=O)Nc2nnc(Cc3ccc(OC)c(OC)c3)s2)cc1	–	–	–	–	–	–
Cc1cc(C)cc(C(O)c2ncc(-c3ccccc3)[nH]2)c1 (configuration not stated)	–	–	–	–	·	–
O=C(Nc1cccc(Cl)c1)OCCOCCOC(=O)Nc1cccc(Cl)c1	?	?	–	?	·	16µM
CC(C)(C)NC(=O)C1C(c2ccccc2)=Nc2ccccc2N1C(=O)c1ccc(C(F)(F)F)cc1 (configuration not stated)	–	–	–	?	·	16.4µM
C[C@]12CCC(=O)C=C1CC[C@@H]1C2[C@@H](O)C[C@@]2(C)[C@H]1CC[C@]2(O)C(=O)CO (some centres not stated)	·	·	·	–	·	?
SMILES	HT1080NT lethal	HT1080 IDH1KD tx	IL1B secr inh	TDP1 cell CPT	ELG1 repair inh	TDP1 cell noCPT
CCC(C)c1ccc(Nc2ncccc2C#N)cc1 (configuration not stated)	–	–	–	–	?	–
O=C(CCC1N=C2c3ccccc3N=C(SCC(=O)Nc3ccc(F)cc3)N2C1=O)NCc1cccs1 (configuration not stated)	·	·	·	15µM	·	15µM
COC(=O)[C@@]12CCCCN1[C@H](c1ccc(-c3ccc(OC)cc3)c(OC)c1)[C@@H]1C(=O)N(C)C(=O)[C@@H]12	–	–	–	20.6µM	–	?
O=c1c2ccccc2c(C=Nc2ccc(S(=O)(=O)N3CCCCC3)cc2)c(O)n1-c1ccc(Cl)cn1	–	–	–	–	–	–
COc1ccccc1-c1cc(NCc2cccc(C)c2)ncn1	·	·	·	13µM	·	18µM
CCCCCn1c(=O)[nH]c2cc(C(=O)NCCCN3CCCCC3CC)ccc2c1=O (configuration not stated)	–	–	–	?	–	?
CCOc1ccc(N=C2Sc3nc4ccc(C)cc4cc3CN2CCOC)cc1	–	–	–	?	?	?
COC(=O)N1CCC[C@@]2(CCN(C(=O)Nc3ccccc3)C2)C1	·	·	·	–	·	–
CCOc1cc(CN2CCCCC2)ccc1OC	–	–	–	–	–	–
Cc1cc(C)c2oc(C(=O)Nc3ccc(S(=O)(=O)N4CCC(C)CC4)cc3)cc(=O)c2c1	–	–	–	10µM	?	7.3µM
CC1CCN(C2CC(=O)N(c3ccccc3)C2=O)CC1 (configuration not stated)	–	–	–	20.6µM	–	–
Cc1cc(N2CCN(C)CC2)nc2ccc(NC(=O)c3ccc4c(c3)OCO4)cc12	?	?	-54	–	?	–
COc1ccc(NC(=O)CS(=O)(=O)Cc2nc(-c3ccc(C)cc3)oc2C)cc1	–	?	–	–	–	–
O=c1nc(N/N=C/c2c[nH]c3ccccc23)cn[nH]1	–	–	–	–	?	?
Nc1c(C(=O)CSc2nc3ccccc3o2)c(=O)[nH]c(=O)n1C1CC1	–	?	–	?	?	?
CCc1ccccc1N1C(=O)C2CC=CCC2C1=O (configuration not stated)	–	–	–	?	–	16µM
COc1ccc(NC(=O)[C@@H]2CC=C[C@@H]3CCN(C4CC4)C(=O)[C@@H]32)cc1	·	·	·	–	·	–
Cc1ccc(-c2c[n+](CC(=O)c3cccs3)c3n2CCC3)cc1	–	–	?	3.7µM	?	3.3µM
